What follows are sequences tested against USO1 (assay: pooled miR-30 sensor sort-seq; sequence = guide strand). Settings: shRNA.
Also: reference of the scale not given here.

| Sequence | sensor-assay potency score (higher = more potent) |
| --- | --- |
| TTTCTGATCTTGATCGGCCAAG | -1.48 |
| TTATAGTCTCGGTCTCTCCTTG | 0.0783 |
| TTATCATTGAAATAAATCGAAA | -1.61 |

The sequences below were run against USP2 in the same assay as above. Settings: shRNA.

| Sequence | sensor-assay potency score (higher = more potent) |
| --- | --- |
| TAGGTCTCAGTGTCACTCGGTT | -0.44 |
| ATTGAGTTCATGAAGCACGTGT | 0.753 |
| TTTTGCAAACTCTTCCACGAGG | -0.596 |
| TTCTCCACATCTGTCGGCCTTT | -0.4 |
| TAGATATTTTCTCCACATCTGT | -1.14 |
| TAGTTTTGCAAACTCTTCCACG | -0.662 |
| TTAGGTCTCAGTGTCACTCGGT | 0.557 |
| TTGGTGAAGAGCCTCATGCAGT | -0.823 |
| TGAAAGTGTGCCATTCTCCTGT | 0.787 |
| TAGAACAGTAACCACAATCTGT | -0.00783 |
| TATTTTCTCCACATCTGTCGGC | 0.643 |

The sequences below were run against USP43 in the same assay as above. Settings: shRNA.

| Sequence | sensor-assay potency score (higher = more potent) |
| --- | --- |
| TAGCACCTTGCTCTCACTGTGG | -0.424 |
| TTCGGAGACAAATAGCTGCAGG | -0.652 |
| TGTAGAACTGAAAACATTCATC | -0.712 |
| TTTCCTTGAGTTTCCTTGCTGT | 0.819 |
| TTGCTGTGTTTGGACCATCTGA | -0.995 |
| TTTGCACAAAGCTTTGACCTAG | 0.51 |
| TTGCTGAGGATAGACTGCTGGA | -0.504 |
| TACTCCACCAACTCGACGGAGG | -1.32 |
| TTGCACAAAGCTTTGACCTAGA | 0.359 |
| TCGTACAGGAAGTCCAGCGGGT | -0.327 |
| TAGAACAGGATATAAGCCCCTC | -0.232 |
| TAGGTAGGGACACACACAGGAA | -1.19 |

Each sequence was assayed against USP44 in the same assay as above. Settings: shRNA.

| Sequence | sensor-assay potency score (higher = more potent) |
| --- | --- |
| TTGATCTTCACTTTGAAGCAGA | -0.107 |
| TTGCACAAGTTCATCATCCGAG | 0.487 |
| TACGCTTTGAGTTACACTGGTC | 0.148 |
| TACAACATTCAGAACTTGTTTG | -0.39 |
| TTGCAGTCCACACAGTGCCATT | -1.55 |
| TAACTTGATACTCCAATTCCTG | -1.33 |
| TATAAAACAAGATATAAGCTTG | -0.0233 |
| TATCATTCAGAACATAATCATC | -1.41 |
| TTGATTTGTTGTCACATGCAAG | -1.1 |
| TATCTTTTGCTGGTGATGCTGG | -0.299 |
| TTGCAGTGTACCCAGAACCCTC | -1.01 |
| TTTGATATACTACTGTATCTGT | 0.327 |
